From PubChem BioAssay (NCATS) come the findings set out here.

Structures are written as SMILES. Results filed as inconclusive are left out. Calls of active or inactive are those of the source. Unless noted, calls come from the whole dose curve.

Experiment [1] addresses Lysosomal acid glucosylceramidase (Homo sapiens) (UniProt P04062). The experiment can be described thus: Glucocerebrosidase-p2 (AID 348; in the data active = potency below about 10 µM; note: potency is the fitted concentration of half-maximal effect). The note with it: purified GBA, blue fluorogenic substrate, 40 min. In short, it runs like this: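 Normal human glucocerebrosidase (0.2 nM) with blue fluorogenic substrate (80 uM final) in citrate/phosphate pH 5.9 with 10mM sodium taurocholate, 0.01% tween-20; 40 min RT, NaOH/glycine stop; fluorescence Ex 365/Em 440; AC50 from a titration from 0.6 nM upwards.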

Experiment [2] in a line: AP1 Signaling Pathway (AID 357; active = well fitted curve in either direction with a large enough effect, not every such curve was filed as active; note: % is set by controls: 0 for no effect and ±100 for the full control effect). The note with it: ME-180 AP-1-bla reporter, EGF-induced, beta-lactamase ratio, 5 h; at 7.69 µM (top of the series) unless noted. Put shortly:
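Read-out was the 460nm/530nm emission ratio (excitation 405nm) after CCF4 loading for 2.5 hours at room temperature. Cells carried an AP-1-driven beta-lactamase reporter, were stimulated with EC50 EGF plus compound for 5 hours, and AC50 values came from titrations.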

Experiment [3] in a line: Stat Signaling Pathway (AID 446; active = well fitted curve in either direction with a large enough effect, not every such curve was filed as active;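 note: ME-180 cervical cancer cells given 40 pM IL-6 alongside compound; SIE-controlled beta-lactamase reporter measured as 460/530 nm FRET emission ratio; % is set by controls: 0 for no effect and ±100 for the full control effect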). The note with it: ME-180 SIE beta-lactamase reporter, IL-6 stimulated, 5 h; at 7.69 µM (top of the series) unless noted. In short, it runs like this: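 Compound effects on IL-6-induced STAT reporter activity were measured in ME-180 cells. After overnight culture, cells were co-treated with 40 pM IL-6 for 5 hrs before beta-lactamase substrate loading at room temperature.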

The target of experiment [4] is Glucocorticoid receptor (Homo sapiens) (UniProt P04150). The experiment can be described thus: GR-EFC Redistribution (AID 451). Note: potency is the fitted concentration of half-maximal effect. The note with it: CHO-K1 GR-EFC translocation, beta-gal luminescence, 2 h. In short, it runs like this: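 CHO-K1 cells expressing nuclear EA and GR-ED fragments of b-gal; compounds titrated up to 46 uM final, 2 h at 37 C. GR nuclear translocation read as complemented b-gal luminescence after 1 h RT detection.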
Glucocorticoid receptor (Homo sapiens), sequence (P04150 whole entry, looked up, the tested form may be a part): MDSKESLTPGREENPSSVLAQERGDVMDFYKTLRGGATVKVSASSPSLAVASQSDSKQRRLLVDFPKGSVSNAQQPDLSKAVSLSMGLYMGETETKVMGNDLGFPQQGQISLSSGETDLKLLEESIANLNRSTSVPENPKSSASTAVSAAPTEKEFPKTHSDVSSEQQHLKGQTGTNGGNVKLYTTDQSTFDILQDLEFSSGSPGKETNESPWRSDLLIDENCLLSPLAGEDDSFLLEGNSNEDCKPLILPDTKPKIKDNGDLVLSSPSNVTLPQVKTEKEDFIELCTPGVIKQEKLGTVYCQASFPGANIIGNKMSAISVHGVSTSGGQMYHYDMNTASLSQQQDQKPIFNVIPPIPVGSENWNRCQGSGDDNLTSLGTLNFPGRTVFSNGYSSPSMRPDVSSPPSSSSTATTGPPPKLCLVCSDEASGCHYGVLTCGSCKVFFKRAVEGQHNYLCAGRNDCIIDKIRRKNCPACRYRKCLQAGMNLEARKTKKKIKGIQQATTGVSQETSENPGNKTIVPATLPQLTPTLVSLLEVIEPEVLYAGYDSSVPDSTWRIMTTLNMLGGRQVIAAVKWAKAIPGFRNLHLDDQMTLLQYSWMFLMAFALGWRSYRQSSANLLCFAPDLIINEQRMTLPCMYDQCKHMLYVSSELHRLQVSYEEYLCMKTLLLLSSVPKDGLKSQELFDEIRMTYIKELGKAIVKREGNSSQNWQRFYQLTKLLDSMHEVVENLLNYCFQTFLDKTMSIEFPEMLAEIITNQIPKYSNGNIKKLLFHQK

Experiment [5] deals with Mitogen-activated protein kinase 10 (Mus musculus) (UniProt Q61831). The experiment can be described thus: JNK3 AlphaScreen Assay (AID 530; active = well fitted curve in either direction with a large enough effect, not every such curve was filed as active;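 note: kinase came from lysate of stimulated human HepG2 cells; signal reports phosphorylation of biotinylated GST-cJun 1-79 at Ser73 with 10 µM ATP; % is set by controls: 0 for no effect and ±100 for the full control effect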). The note with it: JNK3 lysate, c-Jun phosphorylation; series mostly up to 57.1 µM. In short, it runs like this: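 Activity was read by AlphaScreen after JNK3-containing HepG2 lysate (cytokine pre-activated) phosphorylated biotinylated GST-cJun with 10 uM ATP at room temperature. Phospho-Ser73 cJun antibody with Protein-A acceptor beads provided detection.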
(Alpha assays give light when donor and acceptor beads are brought close together.)

Experiment [6] concerns the target 3',5'-cyclic-AMP phosphodiesterase 4B (Homo sapiens) (UniProt Q07343). The experiment can be described thus: qHTS Assay for Inhibitors of PDE-IV (AID 607; active = well fitted activation curve with a large enough effect in the main read-out, with a control signal flat, not every such curve was filed as active; note: % of control where 0% means no effect). The note with it: HEK293 ACTOne CNG channel cells, membrane potential fluorescence; series mostly up to 22.9 µM. In short, it runs like this:
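ACTOne HEK293 cells carry a modified cAMP-gated CNG channel and express endogenous PDE4; plated 1000 cells/well, compounds up to 22.9 uM final. Membrane-potential dye fluorescence (ex 535/em 590) was read; parental cells received 10 uM forskolin + 100 uM RO 20-1724.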
A general note: In qHTS, concentration-response curves come from the screen itself.

A short description of experiment [7]: qHTS Assay for Identification of Small Molecule Agonists for Hypoxia Response Element Signaling Pathway (AID 914; active = well fitted activation curve with a large enough effect in the signal ratio, with a control signal flat, not every such curve was filed as active; the % refers to the signal ratio; note: % of control where 0% means no effect). The note with it: ME-180 (cervical carcinoma) HRE-bla reporter, beta-lactamase ratio, CoCl2, 17 h; activation: stronger effect = higher value. Put shortly: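 Cells were plated overnight, pin-dosed with compound in a titration series, co-stimulated with EC50 CoCl2 and incubated 17 hours at 37 degrees Celsius. CCF4 substrate was then loaded, and AC50 values came from the 460nm/530nm ratio.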

A short description of experiment [8]: qHTS Assay for Lipid Storage Modulators (AID 1519). The note with it: Drosophila S3 cells, BODIPY lipid droplet/cell ratio, laser cytometry, cells loaded with oleic acid; for activity change, negative = inhibition: at 57.5 µM (top of the series). Put shortly:
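Cells seeded at 5,000 per well were treated with compounds over a concentration series and loaded with oleic acid (400 uM, as added). Lipid droplet fluorescence (488 nm excitation, 500-530 nm channel) was read by laser-scanning cytometry and normalized to 20 uM Triacsin C.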

Experiment [9] in a line: Primary qHTS for small molecule stabilizers of the endoplasmic reticulum resident proteome: Secreted ER Calcium Modulated Protein (SERCaMP) assay (AID 1508630; active = well fitted curve in the direction sought with a large enough effect; an effect the other way counts as inactive or inconclusive; note: % is set by controls: 0 for no effect and ±100 for the full control effect). The note with it: SH-SY5Y GLuc-SERCaMP (Gaussia luciferase released on ER calcium loss) secretion, thapsigargin, luminescence; series mostly up to 38.4 µM. In short, it runs like this: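 The SH-SY5Y reporter protocol was run at 3 concentrations up to 38.3 uM (primary) or 11 concentrations (follow-up): 16 h compound, 100 nM thapsigargin for 4 h, then extracellular luciferase luminescence.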

Experiment [10] has as its target Cytochrome P450 1A2 (Homo sapiens) (UniProt P05177). The experiment can be described thus: p450-cyp1a2 (AID 410).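 For activity change, negative = inhibition: -100% = full effect of reference inhibitor.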 Note: potency is the fitted concentration of half-maximal effect. The note with it: recombinant CYP1A2, luciferin-ME demethylation, luminescence; series mostly up to 57 µM. In short, it runs like this: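 O-Demethylation of luciferin 6' methyl ether by human CYP1A2 is monitored as luciferase luminescence. Substrate sits at Km (100uM); enzyme is 20nM. Values are scaled to 57 uM furafylline as maximal inhibition.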

For experiment [11], the target named is Cytochrome P450 3A4 (Homo sapiens) (UniProt P08684). The experiment can be described thus: qHTS Assay for Activators of Cytochrome P450 3A4 (AID 885; active = well fitted curve in the direction sought with a large enough effect; an effect the other way counts as inactive or inconclusive; note: nearly all actives have a fitted effect of over 65% in size). The note with it: recombinant CYP3A4, Luciferin-PPXE luminescence, 60 min; series mostly up to 57.1 µM. In short, it runs like this:
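CYP3A4 activity: Luciferin-PPXE O-dealkylation, 25uM substrate, 200mM KPO4, RT throughout. Read-out is luciferase luminescence; higher values reflect activation.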

Experiment [12] concerns the target Cytochrome P450 2D6 (Homo sapiens) (UniProt P10635). In words: qHTS Assay for Inhibitors and Substrates of Cytochrome P450 2D6 (AID 891; active = well fitted curve in the direction sought with a large enough effect; an effect the other way counts as inactive or inconclusive; note: potency is the fitted concentration of half-maximal effect; nearly all actives have a fitted effect of over 60% in size). The note with it: recombinant CYP2D6, luciferin-ME EGE luminescence; series mostly up to 57.1 µM. In short, it runs like this:
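Luminescent read-out of luciferin formed by 5 nM human CYP2D6 demethylating 30 uM Luciferin-ME EGE (Km level) over 60 min at room temperature after NADPH regeneration addition. Data normalized to full inhibition by 1.43 uM quinidine.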

The nature of experiment [13]: NFAT Signaling Pathway (AID 444; active = well fitted curve in either direction with a large enough effect, not every such curve was filed as active). The note with it: Jurkat NFAT-bla M1, carbachol, beta-lactamase ratio, 5 h; at 7.69 µM (top of the series) unless noted. Put shortly:
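Jurkat cells with NFAT-driven β-lactamase reporter and co-expressed M1 receptor, stimulated with carbachol (final 1 uM, ~EC50), compound titration, 5 h at 37 °C. CCF4 loaded 1 h at RT; 460/530 nm ratio gave %activity and AC50.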

For experiment [14], the target named is Glucocorticoid receptor (Homo sapiens) (UniProt P04150). The experiment can be described thus: GR-GFP Redistribution (AID 450;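 active = compounds whose dose series gives a full or clear partial fitted curve of increased nuclear translocation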; note: potency is the fitted concentration of half-maximal effect). The note with it: U2OS GR-GFP nuclear translocation, laser cytometry, 2 h.
Experiment [15] addresses Cytochrome P450 2C19 (Homo sapiens) (UniProt P33261). The experiment can be described thus: qHTS Assay for Inhibitors and Substrates of Cytochrome P450 2C19 (AID 899; active = well fitted curve in the direction sought with a large enough effect; an effect the other way counts as inactive or inconclusive; note: % is set by controls: 0 for no effect and ±100 for the full control effect; nearly all actives have a fitted effect of over 60% in size). The note with it: recombinant CYP2C19, luciferin-H EGE luminescence; series mostly up to 57.1 µM. In short, it runs like this: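 Luminescent read-out of luciferin formed from Luciferin-H EGE (10uM, equal to KM). Enzyme 5nM in 50mM KPO4; compound added, 10 min at 37C, then NADPH regenerating system for 60 min at 37C. Full inhibition defined by 57uM ketoconazole.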

Setting [16] is: measured here: cell count channel max response.
The mark [17] stands for this setting: measured here: lipid channel max response.

Cytochrome P450 1A2 (Homo sapiens), sequence (P05177 whole entry, looked up): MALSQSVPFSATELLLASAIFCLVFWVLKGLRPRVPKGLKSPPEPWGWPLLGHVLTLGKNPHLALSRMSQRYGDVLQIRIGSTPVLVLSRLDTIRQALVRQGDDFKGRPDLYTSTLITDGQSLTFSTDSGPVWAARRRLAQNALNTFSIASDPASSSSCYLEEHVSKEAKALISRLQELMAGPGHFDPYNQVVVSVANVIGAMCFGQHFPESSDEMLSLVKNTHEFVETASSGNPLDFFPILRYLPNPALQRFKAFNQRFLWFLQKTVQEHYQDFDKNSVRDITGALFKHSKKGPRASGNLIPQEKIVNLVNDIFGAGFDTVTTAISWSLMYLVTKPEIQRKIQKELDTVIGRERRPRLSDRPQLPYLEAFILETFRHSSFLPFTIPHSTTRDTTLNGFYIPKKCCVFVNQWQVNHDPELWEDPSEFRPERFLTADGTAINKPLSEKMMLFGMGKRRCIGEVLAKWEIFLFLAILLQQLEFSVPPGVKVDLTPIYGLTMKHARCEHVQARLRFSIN
Lysosomal acid glucosylceramidase (Homo sapiens), sequence (P04062 whole entry, looked up): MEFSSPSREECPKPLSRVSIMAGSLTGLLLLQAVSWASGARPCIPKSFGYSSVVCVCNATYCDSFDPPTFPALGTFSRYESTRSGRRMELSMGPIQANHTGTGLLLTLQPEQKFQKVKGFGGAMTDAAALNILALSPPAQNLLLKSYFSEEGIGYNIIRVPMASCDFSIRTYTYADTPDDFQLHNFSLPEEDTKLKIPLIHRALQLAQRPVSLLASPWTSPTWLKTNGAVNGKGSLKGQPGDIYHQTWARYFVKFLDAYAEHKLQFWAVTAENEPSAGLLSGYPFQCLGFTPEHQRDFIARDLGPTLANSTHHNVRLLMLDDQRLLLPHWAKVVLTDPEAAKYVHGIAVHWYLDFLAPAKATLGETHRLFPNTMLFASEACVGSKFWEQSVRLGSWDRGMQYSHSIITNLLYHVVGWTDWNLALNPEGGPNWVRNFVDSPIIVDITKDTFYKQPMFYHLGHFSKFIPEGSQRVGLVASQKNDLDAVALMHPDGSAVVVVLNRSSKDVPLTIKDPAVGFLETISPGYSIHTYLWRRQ
3',5'-cyclic-AMP phosphodiesterase 4B (Homo sapiens), sequence (Q07343 whole entry, looked up): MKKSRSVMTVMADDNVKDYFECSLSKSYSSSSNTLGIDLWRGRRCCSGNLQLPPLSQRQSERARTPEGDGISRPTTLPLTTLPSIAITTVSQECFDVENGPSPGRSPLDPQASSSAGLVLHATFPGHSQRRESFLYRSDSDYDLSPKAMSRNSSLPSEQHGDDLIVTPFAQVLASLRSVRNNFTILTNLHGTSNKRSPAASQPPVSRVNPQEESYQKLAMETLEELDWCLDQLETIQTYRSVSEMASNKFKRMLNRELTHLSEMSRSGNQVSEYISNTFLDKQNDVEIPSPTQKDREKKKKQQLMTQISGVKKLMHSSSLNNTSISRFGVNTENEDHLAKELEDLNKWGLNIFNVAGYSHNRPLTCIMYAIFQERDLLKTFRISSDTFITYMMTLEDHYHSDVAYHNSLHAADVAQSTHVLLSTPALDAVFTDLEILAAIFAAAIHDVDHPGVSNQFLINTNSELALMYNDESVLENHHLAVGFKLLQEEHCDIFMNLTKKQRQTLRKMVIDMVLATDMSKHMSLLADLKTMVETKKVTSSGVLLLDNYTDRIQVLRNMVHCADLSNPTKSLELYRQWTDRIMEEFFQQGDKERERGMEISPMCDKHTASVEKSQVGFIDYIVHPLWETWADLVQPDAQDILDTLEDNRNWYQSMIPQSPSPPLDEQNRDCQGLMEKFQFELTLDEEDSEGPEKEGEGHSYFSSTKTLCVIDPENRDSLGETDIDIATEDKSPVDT
Cytochrome P450 3A4 (Homo sapiens), sequence (P08684 whole entry, looked up): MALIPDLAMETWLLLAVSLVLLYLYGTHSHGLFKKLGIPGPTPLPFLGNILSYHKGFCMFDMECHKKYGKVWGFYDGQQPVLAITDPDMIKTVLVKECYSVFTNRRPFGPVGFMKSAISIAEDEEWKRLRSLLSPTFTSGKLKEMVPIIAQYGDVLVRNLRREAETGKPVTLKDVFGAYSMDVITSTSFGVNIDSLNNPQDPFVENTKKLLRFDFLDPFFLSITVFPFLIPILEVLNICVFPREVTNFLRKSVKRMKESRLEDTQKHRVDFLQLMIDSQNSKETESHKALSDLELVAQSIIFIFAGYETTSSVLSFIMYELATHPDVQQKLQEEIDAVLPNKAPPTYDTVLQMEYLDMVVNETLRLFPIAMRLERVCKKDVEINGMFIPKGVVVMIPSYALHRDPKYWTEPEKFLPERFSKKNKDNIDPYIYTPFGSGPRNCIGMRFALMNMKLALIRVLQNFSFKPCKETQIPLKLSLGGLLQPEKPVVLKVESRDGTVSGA
Cytochrome P450 2C19 (Homo sapiens), sequence (P33261 whole entry, looked up): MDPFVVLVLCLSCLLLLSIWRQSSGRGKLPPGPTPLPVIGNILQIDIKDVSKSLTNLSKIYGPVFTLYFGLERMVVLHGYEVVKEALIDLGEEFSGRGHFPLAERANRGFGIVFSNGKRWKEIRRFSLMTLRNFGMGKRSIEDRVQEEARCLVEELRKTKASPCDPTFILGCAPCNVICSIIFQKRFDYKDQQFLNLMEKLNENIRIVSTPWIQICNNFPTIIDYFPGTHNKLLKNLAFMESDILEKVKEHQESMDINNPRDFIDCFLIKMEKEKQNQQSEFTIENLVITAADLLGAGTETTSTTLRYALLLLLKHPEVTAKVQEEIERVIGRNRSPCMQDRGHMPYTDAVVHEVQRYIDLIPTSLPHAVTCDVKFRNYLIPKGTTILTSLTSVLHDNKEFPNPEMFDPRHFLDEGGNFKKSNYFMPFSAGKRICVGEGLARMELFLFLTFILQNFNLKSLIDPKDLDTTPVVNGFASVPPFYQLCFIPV
Cytochrome P450 2D6 (Homo sapiens), sequence (P10635 whole entry, looked up): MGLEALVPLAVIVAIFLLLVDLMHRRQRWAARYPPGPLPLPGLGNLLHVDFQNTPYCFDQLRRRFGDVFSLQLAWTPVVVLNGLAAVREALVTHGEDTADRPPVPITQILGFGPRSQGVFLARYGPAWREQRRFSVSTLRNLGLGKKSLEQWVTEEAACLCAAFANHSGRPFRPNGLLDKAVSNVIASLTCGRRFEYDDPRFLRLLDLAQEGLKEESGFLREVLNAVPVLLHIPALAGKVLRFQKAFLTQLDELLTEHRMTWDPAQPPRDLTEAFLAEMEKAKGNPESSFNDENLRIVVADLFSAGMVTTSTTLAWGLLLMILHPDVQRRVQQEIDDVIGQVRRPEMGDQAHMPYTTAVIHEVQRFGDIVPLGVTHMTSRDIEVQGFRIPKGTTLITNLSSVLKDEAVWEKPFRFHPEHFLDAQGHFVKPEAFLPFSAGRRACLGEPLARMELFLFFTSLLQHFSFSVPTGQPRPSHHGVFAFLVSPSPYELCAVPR

For the compound `CC(C)CN1CC2(CCN(S(=O)(=O)c3ccccc3)CC2)C1`, the Potency in experiment [1] was > 11.4 µM (inactive); in experiment [4], > 46 µM (inactive). For the same compound, the activity change, negative = inhibition in [2] was 6.33% (inactive); in experiment [8], -0.648% (inactive). In addition, the activity, negative = inhibition in [3] was -2.48% (inactive). Further, the Potency result in experiment [5] and in [6] was “inactive” each time. For the same compound, the activation in [7] is 6.29% (inactive). For the same compound, the max response is -17.9% in [8] (setting [16]) and -14.3% in experiment [8] (setting [17]). Besides, in experiment [9], the outcome was inactive.
With `COc1ccc(C(=O)N2CCC3(CCN(Cc4ccc(C#N)cc4)CC3)CC2)cc1`, the Potency in experiment [1] was > 11.4 µM (inactive); in experiment [10], 12.6 µM (active); in experiment [4], > 46 µM (inactive). The activity, negative = inhibition in experiment [3] is 0.785% (inactive). The Potency entry in experiment [5] and in experiment [6] was “inactive” each time. Besides, the activity change, negative = inhibition in [8] was 1.02% (inactive). The max response in experiment [8] (setting [16]) is 16.6%; in [8] (setting [17]) it was 21%. In addition, the outcome in experiment [9] was inactive.
`O=S(=O)(c1ccccc1)N1CCC[C@@]2(CCN(Cc3cc(C(F)(F)F)cc(C(F)(F)F)c3)C2)C1`: the results for the Potency in experiment [1] and in experiment [4] were > 11.4 µM (inactive) and > 46 µM (inactive), respectively. For the same compound, the Potency entry in experiment [10], in experiment [5] and in experiment [6] was “inactive” throughout. Also, the activity change, negative = inhibition in [8] is 4.5% (inactive). Further, the max response in experiment [8] (setting [16]) worked out at 17.1%; in experiment [8] (setting [17]), 25.2%. Also, the outcome in experiment [9] was inactive.
Take `COc1ccc(C(=O)N2CCC3(CCCN(Cc4ccccc4)C3)CC2)cc1`: the Potency is > 11.4 µM (inactive) in [1], > 46 µM (inactive) in experiment [4] and 7.94 µM (active) in experiment [12]. Further, the Potency entry in experiment [10], in [5], in experiment [6] and in experiment [11] was “inactive” each time. For the same compound, the activity, negative = inhibition in experiment [3] was -10.9% (inactive). In addition, the activity change, negative = inhibition in [8] is 4.53% (inactive). For the same compound, the results for the max response in experiment [8] (setting [16]) and in experiment [8] (setting [17]) were 1.31% and 6.86%, respectively. For the same compound, the result in experiment [9] was inactive.
For the compound `COc1ccc(Oc2ncc3nc(-c4ccc(OC)cc4)c(=O)n(CCC#N)c3n2)cc1`, the values for the Potency in experiment [1], in experiment [14] and in experiment [4] were > 11.4 µM (inactive), > 9.22 µM (inactive) and > 46 µM (inactive), respectively. Besides, the activity change, negative = inhibition was 7.68% (inactive) in experiment [13] and -1.07% (inactive) in experiment [8]. In [3], the activity, negative = inhibition was 2.86% (inactive). Moreover, the Potency result in experiment [5] and in experiment [6] was “inactive” throughout. The figures for the max response in experiment [8] (setting [16]) and in experiment [8] (setting [17]) were 17.2% and 21%, respectively. In addition, the outcome in experiment [9] was inactive.
In the case of `COC(=O)N1CCC2(CCCN(c3ccncc3)C2)CC1`, the results for the Potency in [1] and in experiment [4] were > 11.4 µM (inactive) and > 46 µM (inactive), respectively. Moreover, the activity change, negative = inhibition is -3.28% (inactive) in experiment [2] and 5.16% (inactive) in [8]. Moreover, the Potency result in [5], in experiment [6] and in [15] was “inactive” throughout. Also, the max response is 21.3% in experiment [8] (setting [16]) and 29.2% in experiment [8] (setting [17]). For the same compound, in [9], the result was inactive.
Consider `COCC(=O)N1CCC2(CC1)CCN(c1ncccn1)CC2`, for which the Potency is > 11.4 µM (inactive) in experiment [1] and > 46 µM (inactive) in experiment [4]. The Potency entry in experiment [10], in [5] and in experiment [6] was “inactive” each time. For the same compound, the activity change, negative = inhibition is 16.6% (inactive) in experiment [13] and 3.55% (inactive) in [8]. In experiment [3], the activity, negative = inhibition was -0.157% (inactive). Further, the values for the max response in [8] (setting [16]) and in experiment [8] (setting [17]) were 11.8% and 17.5%, respectively. Besides, the outcome in experiment [9] was inactive.
`COc1ccc(-c2nc3cnc(N4CCNCC4)nc3n(C)c2=O)cc1`: the Potency in [1] is > 11.4 µM (inactive); in experiment [10] it was 12.6 µM (active); in [14] it was > 9.22 µM (inactive); in [4], > 46 µM (inactive). The Potency entry in experiment [5], in [6] and in experiment [11] was “inactive” each time. Moreover, the activity change, negative = inhibition in [8] was 4.15% (inactive). Also, the max response in experiment [8] (setting [16]) was 15.8%; in experiment [8] (setting [17]), 21.9%. Moreover, the outcome in [9] was inactive.
